Six compounds from PubChem BioAssay can be followed below.

The subject of experiment [1] is Plasmodium falciparum Sir2 (PF13_0152, Sir2A). The experiment in a line: Plasmodium falciparum Sir2A binding compounds – biochemical, small-molecule microarray, 635 nm fluorescence, primary screen (AID 1098).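 Also: score merges spot fluorescence intensity with its signal-to-noise ratio.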 As to conditions: fluorescence 635 nm, higher = more signal.
A short description of experiment [2]: probe aDKK1 binding to arrayed compounds – biochemical, biotinylated probe, 635/667 nm fluorescence, primary screen (AID 1099).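 Also: score merges 667nm spot fluorescence with signal to noise across triplicate slides.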 As to conditions: small-molecule microarray, higher = more signal.
Experiment [3] is described as follows: probe aCHRDL2 binding to arrayed compounds – biochemical, biotinylated probe, 635/667 nm fluorescence, primary screen (AID 1100). As to conditions: small-molecule microarray, higher = more signal.
Experiment [4] in a line: change in splice reporter luminescence, either direction, cell-based, HEK293, spliceosome inhibition project, primary screen (AID 1101).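 Also: HEK293 cells carrying a splicing-competent luciferase reporter gene; test concentration not given here.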 To be noted: HEK293 splicing luciferase reporter, 24 h, higher = more signal, called active from +8 up or from −8 down.
The target in experiment [5] is Fibroblast growth factor 10 (Homo sapiens) (UniProt O15520). As to the kind of experiment: compounds binding fibroblast growth factor 10 – biochemical, small-molecule microarray, 635 nm fluorescence, primary screen (AID 1102). To be noted: FGF10 binding, fluorescence 635 nm, higher = more signal.
Fibroblast growth factor 10 (Homo sapiens), sequence (O15520 whole entry, looked up): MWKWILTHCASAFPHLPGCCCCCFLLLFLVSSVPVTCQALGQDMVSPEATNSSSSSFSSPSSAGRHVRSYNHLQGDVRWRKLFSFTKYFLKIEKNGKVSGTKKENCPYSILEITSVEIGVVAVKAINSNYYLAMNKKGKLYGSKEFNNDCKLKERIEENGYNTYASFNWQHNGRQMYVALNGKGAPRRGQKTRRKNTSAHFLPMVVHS
Experiment [6] has as its system glycogen synthase kinase-3 (GSK3A per assay name; protocol says GSK3B). As to the kind of experiment: compounds binding glycogen synthase kinase-3 – biochemical, small-molecule microarray, 635 nm fluorescence, GSK3A, primary screen (AID 1103). Also: the record names both GSK3A and GSK3B. As to conditions: fluorescence 635 nm, higher = more signal.
Experiment [7] concerns the target Epidermal growth factor receptor (Homo sapiens) (UniProt P00533). The experiment in a line: compounds binding epidermal growth factor receptor – biochemical, small-molecule microarray, 635 nm fluorescence, primary screen (AID 1104).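 Also: score merges 667 nm emission intensity with spot signal to noise over triplicate slides.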 As to conditions: EGFR binding, higher = more signal.
In experiment [8] the target is Follistatin-related protein 3 (Homo sapiens) (UniProt O95633). As to the kind of experiment: compounds binding follistatin-related protein 3 – biochemical, small-molecule microarray, 635 nm fluorescence, primary screen (AID 1105).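 Also: score merges emission near 667 nm and signal to noise per printed spot across three slides.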 As to conditions: FSTL3 binding, higher = more signal.
Follistatin-related protein 3 (Homo sapiens), sequence (O95633 whole entry, looked up): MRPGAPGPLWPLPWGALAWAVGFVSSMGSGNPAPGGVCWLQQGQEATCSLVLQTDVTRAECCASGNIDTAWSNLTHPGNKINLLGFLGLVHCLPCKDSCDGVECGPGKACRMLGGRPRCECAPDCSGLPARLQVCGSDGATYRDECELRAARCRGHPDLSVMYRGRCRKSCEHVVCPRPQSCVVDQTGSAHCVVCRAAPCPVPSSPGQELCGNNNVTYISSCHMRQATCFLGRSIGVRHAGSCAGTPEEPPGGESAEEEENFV
For experiment [9], the target named is Dickkopf-related protein 1 (Homo sapiens) (UniProt O94907). The experiment in a line: small molecules binding DKK1 protein – biochemical, small-molecule microarray, 635 nm fluorescence scan, primary screen (AID 1106).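 Also: score merges emission near 667 nm with signal to noise over three replicate slides.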 As to conditions: higher = more signal.
Dickkopf-related protein 1 (Homo sapiens), sequence (O94907 whole entry, looked up): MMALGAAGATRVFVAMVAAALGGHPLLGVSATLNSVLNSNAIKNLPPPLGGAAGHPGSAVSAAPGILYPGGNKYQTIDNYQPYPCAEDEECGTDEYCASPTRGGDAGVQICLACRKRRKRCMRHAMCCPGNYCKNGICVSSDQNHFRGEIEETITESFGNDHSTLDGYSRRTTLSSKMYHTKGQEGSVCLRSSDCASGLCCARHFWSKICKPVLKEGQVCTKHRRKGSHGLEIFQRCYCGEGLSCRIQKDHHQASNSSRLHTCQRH
Experiment [10] relates to Inhibin beta A chain (activin A). The experiment in a line: small molecules binding activin A – biochemical, small-molecule microarray, 635 nm fluorescence scan, primary screen (AID 1107).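 Also: mouse activin A protein probed at 4.33 µg/mL on printed slides; score merges bound-protein fluorescence near 667 nm with spot signal-to-noise.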 To be noted: INHBA, higher = more signal.
For experiment [11], the system named is Human papillomavirus type 1a protein E7 (residues 44-93). As to the kind of experiment: small molecules binding HPV E7 44-93 – biochemical, small-molecule microarray, residues 44-93, 635 nm fluorescence, primary screen (AID 1108).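 Also: E7 fragment applied at 1 µg/mL in TBST for 1 h at 4 C; score combines spot fluorescence with its signal to noise ratio.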 To be noted: fluorescence 635 nm, higher = more signal.
Experiment [12] in a line: hepatitis C replication reporter changes, two-sided – Huh7 cells, luciferase reporter, HCV replication inhibitor project, primary screen (AID 1109).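 Also: huh7 hepatoma cells harbouring a luciferase neomycin HCV replicon reporter; luciferase luminescence as measure of HCV replicon replication; test concentration not given here.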 As to conditions: Huh7 HCV replicon luciferase reporter, 48 h; higher = more signal.
Experiment [13] has as its target Left-right determination factor 2 (Homo sapiens) (UniProt O00292). The experiment in a line: small molecules binding LEFTY2 protein – biochemical, small-molecule microarray, 635 nm fluorescence scan, primary screen (AID 1110). As to conditions: higher = more signal.
Experiment [14] concerns the target Calmodulin-1 (Homo sapiens) (UniProt P0DP23). As to the kind of experiment: small molecules binding calmodulin-1 with EGTA – biochemical, small-molecule microarray, Cy5-labelled CALM1, profiling panel (AID 1111).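 Also: labelled calmodulin applied in Tris saline Tween buffer holding calcium plus EGTA and DTT.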 As to conditions: Cy5-CALM1 binding fluorescence, higher = more signal.
For experiment [15] the target is unchanged. The experiment in a line: small molecules binding Ca-loaded calmodulin-1 – biochemical, small-molecule microarray, Cy5-labelled CALM1, plus calcium, artefact control for SMM control-protein annotation, profiling panel (AID 1112).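 Also: score merges spot fluorescence with signal to noise from triplicate slides.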 To be noted: Cy5-CALM1 binding fluorescence, higher = more signal.
Experiment [16] is described as follows: probe aWnt5a binding to arrayed compounds – biochemical, biotinylated probe, 635/667 nm fluorescence, primary screen (AID 1113).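 Also: score merges 667 nm fluorescence intensity with signal-to-noise per printed feature.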 To be noted: small-molecule microarray, higher = more signal.
A short description of experiment [17]: probe aShh binding to arrayed compounds – biochemical, biotinylated probe, 635/667 nm fluorescence, primary screen (AID 1114).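 Also: probe is biotin-labelled aShh protein from a stem cell growth factor screen; measures binding of labelled protein to compounds printed on the slide; score merges feature fluorescence at 667 nm with signal-to-noise.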 As to conditions: small-molecule microarray, higher = more signal.
A short description of experiment [18]: probe aNog binding to arrayed compounds – biochemical, biotinylated probe, 635/667 nm fluorescence, primary screen (AID 1115).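 Also: probe is biotinylated aNog protein used at 0.15 µg/mL for 1 h at 4 C; z-score combines 667 nm fluorescence of each spot with its signal to noise.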 To be noted: small-molecule microarray, higher = more signal.
Experiment [19] deals with Torsin-1A-interacting protein 1 (Homo sapiens) (UniProt Q5JTV8). As to the kind of experiment: compound microarray binding of lysate hLAP1 – cell lysate, small-molecule microarray, COS7 lysate, 635/667 nm fluorescence, primary screen (AID 1116). As to conditions: 635 nm fluorescence, higher = more signal.
Torsin-1A-interacting protein 1 (Homo sapiens), sequence (Q5JTV8 whole entry, looked up): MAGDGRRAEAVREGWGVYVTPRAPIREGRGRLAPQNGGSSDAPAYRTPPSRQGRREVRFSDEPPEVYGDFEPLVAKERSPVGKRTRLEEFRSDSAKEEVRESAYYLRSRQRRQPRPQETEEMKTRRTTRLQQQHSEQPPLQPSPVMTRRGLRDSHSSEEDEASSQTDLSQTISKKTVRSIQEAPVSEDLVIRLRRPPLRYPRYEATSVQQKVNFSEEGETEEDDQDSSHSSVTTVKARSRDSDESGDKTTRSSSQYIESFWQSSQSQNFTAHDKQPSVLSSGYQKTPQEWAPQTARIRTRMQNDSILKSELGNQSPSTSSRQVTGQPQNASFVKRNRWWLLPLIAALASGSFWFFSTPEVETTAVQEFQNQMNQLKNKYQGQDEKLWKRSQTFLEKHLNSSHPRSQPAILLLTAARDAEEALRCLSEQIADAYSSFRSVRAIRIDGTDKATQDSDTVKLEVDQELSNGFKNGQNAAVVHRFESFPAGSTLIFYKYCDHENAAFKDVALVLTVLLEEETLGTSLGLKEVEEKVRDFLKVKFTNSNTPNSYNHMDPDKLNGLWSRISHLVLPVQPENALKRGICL
The target in experiment [20] is Alpha-bungarotoxin (Bungarus multicinctus) (UniProt P60615). As to the kind of experiment: compounds binding labelled alpha-BTX control protein – biochemical, small-molecule microarray, Alexa647 label, 635/667 nm fluorescence, artefact control for SMM control protein annotation, profiling panel (AID 1117). As to conditions: alpha-BTX-A647 binding fluorescence, higher = more signal.
Alpha-bungarotoxin (Bungarus multicinctus), sequence (P60615 whole entry, looked up): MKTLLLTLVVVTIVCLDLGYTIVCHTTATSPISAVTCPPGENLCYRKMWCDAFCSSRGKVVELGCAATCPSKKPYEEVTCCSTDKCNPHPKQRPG

The source made the active and inactive calls.

Left-right determination factor 2 (Homo sapiens), sequence (O00292 whole entry, looked up): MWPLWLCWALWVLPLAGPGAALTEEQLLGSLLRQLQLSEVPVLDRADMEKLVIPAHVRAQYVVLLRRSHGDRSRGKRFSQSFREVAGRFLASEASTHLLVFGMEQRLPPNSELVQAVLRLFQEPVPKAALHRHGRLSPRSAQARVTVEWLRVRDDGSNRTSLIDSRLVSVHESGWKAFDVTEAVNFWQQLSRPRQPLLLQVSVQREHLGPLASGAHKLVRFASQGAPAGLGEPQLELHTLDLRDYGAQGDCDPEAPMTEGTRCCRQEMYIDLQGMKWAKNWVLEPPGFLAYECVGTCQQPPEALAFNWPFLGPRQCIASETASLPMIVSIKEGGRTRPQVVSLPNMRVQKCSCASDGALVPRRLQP
Epidermal growth factor receptor (Homo sapiens), sequence (P00533 whole entry, looked up): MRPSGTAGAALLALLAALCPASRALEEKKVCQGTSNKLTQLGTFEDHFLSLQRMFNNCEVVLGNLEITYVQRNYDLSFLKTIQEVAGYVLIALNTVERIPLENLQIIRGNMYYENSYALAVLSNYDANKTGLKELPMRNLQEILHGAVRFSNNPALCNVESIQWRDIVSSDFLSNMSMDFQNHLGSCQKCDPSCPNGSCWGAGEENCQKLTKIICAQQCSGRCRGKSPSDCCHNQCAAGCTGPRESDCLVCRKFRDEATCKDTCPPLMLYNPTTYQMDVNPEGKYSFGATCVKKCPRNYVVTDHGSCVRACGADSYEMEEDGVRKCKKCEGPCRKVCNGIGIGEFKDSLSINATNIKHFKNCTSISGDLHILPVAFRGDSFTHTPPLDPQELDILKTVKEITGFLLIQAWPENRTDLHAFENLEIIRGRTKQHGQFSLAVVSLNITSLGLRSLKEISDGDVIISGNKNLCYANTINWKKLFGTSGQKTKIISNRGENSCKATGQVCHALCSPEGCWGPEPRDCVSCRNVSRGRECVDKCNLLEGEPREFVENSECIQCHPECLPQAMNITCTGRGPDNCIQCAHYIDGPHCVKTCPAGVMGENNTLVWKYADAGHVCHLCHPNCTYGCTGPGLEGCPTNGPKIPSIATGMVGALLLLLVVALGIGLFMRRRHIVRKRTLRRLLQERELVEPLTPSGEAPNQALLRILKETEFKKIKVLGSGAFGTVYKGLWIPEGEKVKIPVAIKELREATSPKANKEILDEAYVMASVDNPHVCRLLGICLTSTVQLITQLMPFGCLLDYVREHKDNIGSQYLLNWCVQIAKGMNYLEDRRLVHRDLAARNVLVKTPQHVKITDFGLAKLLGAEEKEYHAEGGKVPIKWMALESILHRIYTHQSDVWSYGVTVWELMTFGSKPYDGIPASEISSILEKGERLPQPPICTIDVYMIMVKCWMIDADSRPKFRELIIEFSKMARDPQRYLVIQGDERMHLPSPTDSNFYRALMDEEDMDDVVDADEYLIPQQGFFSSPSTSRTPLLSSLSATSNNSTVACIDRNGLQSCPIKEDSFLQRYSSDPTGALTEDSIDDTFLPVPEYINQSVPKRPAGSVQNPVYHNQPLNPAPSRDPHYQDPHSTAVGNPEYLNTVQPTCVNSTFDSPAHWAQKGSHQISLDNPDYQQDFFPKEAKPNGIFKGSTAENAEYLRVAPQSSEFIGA

In the case of `COC(=O)CC=C[C@@H](C)[C@H](OC)c1ccccc1Br`, the composite z-score in experiment [1] is -0.581; in experiment [2] it was -0.133; in [3], -0.499; in experiment [5], 0.0042; in experiment [6], 0.169; in experiment [7], 0.181. Moreover, the composite z-score in experiment [8] was 0.231; in [9], 0.503; in experiment [10], 0.887; in experiment [11] it was -0.0017; in [13], 0.406; in experiment [14], -0.0557. Further, the composite z-score was -0.346 in [15]; -0.116 in experiment [16]; -0.279 in experiment [17]; -0.482 in [18]; 0.188 in experiment [19]; -0.152 in [20]. In addition, the z-score is -0.0767 (inactive) in experiment [4] and 0.14 in experiment [12].
Consider `COC(=O)[C@H](C)NC(=O)CCC1CC(OC(=O)NCCc2ccc(F)cc2)CC2(CCCC(COC(=O)NCC(c3ccccc3)c3ccccc3)O2)O1` (stereo not given in full), for which the composite z-score was 0.713 in experiment [1]; -0.389 in [2]; -0.498 in [3]; 0.377 in experiment [5]; 0.756 in experiment [6]; 0.384 in [7]. Besides, the composite z-score in experiment [8] was 0.691; in [9], 0.457; in experiment [10] it was -0.0097; in experiment [11], 1.39; in experiment [13], 0.386; in [14] it was 0.084. Further, the composite z-score in experiment [15] is -0.443; in experiment [16], -0.124; in experiment [17], 0.0062; in experiment [18], -0.152; in [19], 0.516; in experiment [20] it was 0.853. Also, the z-score is -0.527 (inactive) in experiment [4] and -0.375 in experiment [12].
For the compound `C/C=C\[C@@H](NCc1ccccc1Br)[C@@H](O)Cc1ccccc1`, the composite z-score in [1] is 0.556; in [2], 0.41; in [3] it was 1.19; in [5] it was -1.69; in experiment [6], -0.683; in experiment [7] it was -1.37. Also, the composite z-score in experiment [8] was -1.69; in experiment [9] it was -1.58; in experiment [10] it was 0.0067; in [11], -0.594; in experiment [13], -0.472; in experiment [14], -0.64. Besides, the composite z-score in experiment [15] is 0.0924; in experiment [16], -0.12; in [17] it was -0.291; in [18] it was -0.18; in experiment [19], -0.541; in experiment [20], -0.791. Besides, the z-score in experiment [4] was -0.307 (inactive); in experiment [12], -3.08.
In the case of `CCN1C(=O)[C@H]2[C@H]3[C@H](O)[C@H](O)CC(=NOC[C@@H](C)[C@H](OCc4ccccc4)C(C)C)[C@@H]3CC[C@H]2C1=O`, the composite z-score is 1.16 in experiment [1]; -0.035 in experiment [2]; -0.171 in experiment [3]; 0.405 in [5]; 0.254 in experiment [6]; 0.108 in experiment [7]. In addition, the composite z-score came to 0.284 in experiment [8]; 0.132 in [9]; 0.359 in experiment [10]; 0.306 in experiment [11]; 0.358 in experiment [13]; 0.809 in [14]. The composite z-score in [15] was 0.484; in [16] it was -0.133; in [17], -0.262; in [18], 0.124; in [19] it was 0.329; in experiment [20] it was 0.234. The values for the z-score in [4] and in [12] were 0.879 (inactive) and -1.47, respectively.
On to `CC(CCC(=O)OC[C@H]1O[C@H](C#Cc2ccccc2)C=C[C@@H]1Oc1ccc(C)cc1)=NOC[C@@H](O)COCc1ccco1`, for which the composite z-score in experiment [1] was 1.33; in experiment [2], -0.627; in [3], -0.044; in experiment [5], -3.07; in [6], -1.25; in experiment [7], -3.58. Moreover, the composite z-score in [8] is -3.18; in experiment [9], -2.09; in experiment [10], -2.69; in experiment [11] it was -0.412; in [13] it was -5.42; in experiment [14], -1.49. Further, the composite z-score in experiment [15] was -1.96; in experiment [16], -0.426; in experiment [17], -0.206; in experiment [18] it was -0.732; in experiment [19], -1.87; in [20] it was -0.818. Also, the z-score in [4] was -0.0928 (inactive); in experiment [12], -0.635.
Regarding `C[C@@H](c1ccccc1)N1C(=O)[C@H]2[C@H]3[C@H](O)[C@H](O)CC(=NNC(=O)OCc4ccccc4)[C@H]3CC[C@H]2C1=O`, the composite z-score is -0.0979 in experiment [1]; 0.24 in [2]; 0.794 in [3]; 0.0359 in experiment [5]; -0.354 in [6]; 0.191 in experiment [7]. Besides, the composite z-score in experiment [8] was -0.461; in experiment [9], -0.415; in [10], 0.0683; in [11], -0.269; in [13], 0.495; in experiment [14] it was 0.12. Besides, the composite z-score in experiment [15] was -0.726; in experiment [16], -0.0735; in experiment [17], 0.0815; in experiment [18], -0.0567; in [19], 0.464; in experiment [20], 0.284. Moreover, the z-score was 0.373 (inactive) in experiment [4] and -2.23 in experiment [12].
